Screens deposited in PubChem BioAssay by National Center for Advancing Translational Sciences (NCATS).
Sampled rows, rich in hits. Any-hit rate of the full collection: about 11%.
HttQ103 aggreg: mutant huntingtin aggregation inhibition; Potency, µM (top dose mostly 46.1 µM), for inactives: at the top dose activity change, negative = inhibition, most hits filed as inhibitors; PC12 HttQ103-GFP aggregates, Acumen cytometry, 40 h; actives 1.1% (n = 220,000); active means well fitted curve in the direction sought with a large enough effect; inconclusive means small, poorly fitted or top-dose-only effect, or another doubt; inactive means no such curve, though single readings can be large; an effect the other way counts as inactive or inconclusive; further: potency means the concentration at half of the fitted maximal effect; on the % scale 0 is the no-effect control and ±100 the full control effect; nearly all actives have a fitted effect of over 60% in size
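Multiplexed with ATP-based cell death, this channel scores GFP aggregates in PC12 cells expressing inducible HTTex1-Q103-GFP. Induction used 100 nM tebufenozide; compounds were tested in concentration series.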
RGS12 GoLoco inh: inhibitors of human Gai1-RGS12 GoLoco interaction (red fluorophore). actives 0.44% (n = 230,000). Potency, µM (highest dose often 61.6 µM), inactives show at the top dose activity, negative = inhibition, hits mostly inhibitors. Gai1:RGS12 GoLoco peptide FP, rhodamine, 10 min. P63096; active means well fitted inhibition curve with a large enough effect, not every such curve was filed as active; inactive means no such curve, though single readings can be large or run the other way; further: potency means the concentration at half of the fitted maximal effect; on the % scale 0 is the no-effect control and ±100 the full control effect; nearly all actives have a fitted effect of over 30% in size
ALDH1A1 inh: blocks purified human ALDH1A1 activity | P00352 | Purified ALDH1A1, NADH fluorescence, propionaldehyde substrate | Potency, µM (titrated, usually from 75.3 µM), without a hit: at the highest dose activity, negative = inhibition, hits mostly inhibitors | actives 7.3% (n = 220,000);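 further: potency means the concentration at half of the fitted maximal effect; plate controls were no enzyme wells and a reference inhibitor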
Target sequence (P00352 whole entry, looked up): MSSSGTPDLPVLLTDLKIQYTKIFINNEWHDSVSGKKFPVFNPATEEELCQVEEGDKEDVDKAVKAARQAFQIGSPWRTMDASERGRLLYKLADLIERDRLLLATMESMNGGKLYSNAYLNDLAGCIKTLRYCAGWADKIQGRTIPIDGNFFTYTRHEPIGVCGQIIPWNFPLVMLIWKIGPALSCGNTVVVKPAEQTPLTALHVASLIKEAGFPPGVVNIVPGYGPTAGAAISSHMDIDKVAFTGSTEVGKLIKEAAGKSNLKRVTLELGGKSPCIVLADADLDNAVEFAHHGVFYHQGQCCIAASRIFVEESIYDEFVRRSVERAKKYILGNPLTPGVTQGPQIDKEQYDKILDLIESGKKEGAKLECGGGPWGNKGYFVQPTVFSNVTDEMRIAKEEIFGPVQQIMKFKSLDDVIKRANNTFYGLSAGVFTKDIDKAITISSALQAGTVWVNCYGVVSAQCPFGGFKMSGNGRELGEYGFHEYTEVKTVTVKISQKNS
HTT cytoprotect: protects HTT-Q103 PC12 cells, measured by ATP | AID 1471 | actives 0.14% (n = 230,000) | Potency, µM (titrated, usually from 56.4 µM), inactives show cytoprotection (ATP increase), usual class: activators | PC12 HTT-Q103 induced, cytoprotection, ATP luminescence, 40 h; active means well fitted curve in the direction sought with a large enough effect; inconclusive means small, poorly fitted or top-dose-only effect, or another doubt; inactive means no such curve, though single readings can be large; an effect the other way counts as inactive or inconclusive; further: potency means the concentration at half of the fitted maximal effect; % of control where 0% means no effect; nearly all actives have a fitted effect of over 45% in size
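Compounds were screened for protection of PC12 cells against cell death after tebufenozide induction (100 nM final) of mutant Huntingtin exon 1 (Q103) fused to GFP.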
PNC assembly inh: perinucleolar compartment assembly inhibition. activity change (PNC), negative = inhibition, % at 10 µM. actives 3.1% (n = 140,000). PC3M PTB-GFP, PNC prevalence imaging, 16 h; hits give low values. AID 2417;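 active means readout at or below -70, meaning at least 70% loss of cells showing the perinucleolar compartment, a nuclear body marking cancer cells; inconclusive means readout between -30 and a set limit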;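 further: plate controls were DMSO wells for no effect and camptothecin positive control wells for full effect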
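PC3M cells stably expressing PTB-GFP, 750–1000 cells/well, treated 16 h at 37 °C with compound (23 nl of library stock), in duplicate. After paraformaldehyde fixation and Hoechst stain, imaged at 20x; PNC prevalence scored by image analysis.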
HPGD block: blocks human HPGD enzyme activity; P15428; purified HPGD, NADH fluorescence kinetic, PGE2 substrate; Potency, µM, inactives show top-dose activity change, negative = inhibition, usual class: inhibitors; actives 4.3% (n = 150,000); AID 894; further: potency means the concentration at half of the fitted maximal effect; on the % scale 0 is the no-effect control and ±100 the full control effect
Target sequence (P15428 whole entry, looked up): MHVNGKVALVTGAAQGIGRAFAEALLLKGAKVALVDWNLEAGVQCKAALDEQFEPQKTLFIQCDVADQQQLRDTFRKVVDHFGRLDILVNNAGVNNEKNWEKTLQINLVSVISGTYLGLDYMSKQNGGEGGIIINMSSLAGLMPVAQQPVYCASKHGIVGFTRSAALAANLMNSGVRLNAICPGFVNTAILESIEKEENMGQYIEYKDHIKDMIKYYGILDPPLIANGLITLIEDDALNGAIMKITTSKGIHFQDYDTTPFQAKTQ
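NADH formation kinetics: reaction with 30 uM PGE2 and 1 mM NAD+ (final), 20 nM enzyme, Tris-HCl pH 8 with Tween 20, after 15 min compound preincubation at room temperature. Fluorescence change, last versus first of five reads.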
Active calls of the source: *; ? = inconclusive; / = not tested or not shown; ! = repeats disagree; [ ] = another dose, or the depositor's remark. Unless noted, the call rests on the fitted dose curve; in most records, active means well fitted inhibition curve with a large enough effect (not every such curve was filed as active); inconclusive means small, poorly fitted or top-dose-only effect, or another doubt; inactive means no such curve, though single readings can be large or run the other way.

SMILES | HttQ103 aggreg | RGS12 GoLoco inh | ALDH1A1 inh | HTT cytoprotect | PNC assembly inh | HPGD block
O=C(/C=C/c1ccccc1)NC(NC(=S)Nc1cccc2cccnc12)C(Cl)(Cl)Cl (centres undefined) | / | 11.0% | 3.0% | / | / | ?
CC(C)(C)NCC(O)c1ccccc1Cl (centres undefined) | -7.5% | 5.2% | -5.4% | ? | / | -11.6%
O=[N+]([O-])c1cccc2ccccc12 | / | 2.6% | ? | 13.8% | / | -5.0%
O=C(NC(Oc1ccccc1)C(Cl)(Cl)Cl)c1ccccc1 (centres undefined) | 7.9% | 1.5% | 19.8% | -4.1% | 140.3 | -9.3%
COc1cccc(C(=O)N2CCN(Cc3ccccn3)CC2)c1OC | -13.0% | 48.4% | 7.08µM* | 14.0% | ? | -10.4%
Cc1ccc(-n2c(-c3nn(C)c(C)c3Cl)n[nH]c2=S)cc1 | 27.0% | -3.3% | 31.6µM* | -17.6% | ? | 28.2µM*
C[C@@H]1O[C@@H](OC2CC(O)C3(CO)C4C(CCC3(O)C2)C2(O)CCC(C3=CC(=O)OC3)C2(C)C[C@H]4O)[C@H](O)[C@H](O)[C@H]1O (some centres undefined) | / | -0.6% | 14.2% | -33.9% | / | -3.1%
Clc1ccc(C(c2ccccc2Cl)C(Cl)(Cl)Cl)cc1 (centres undefined) | / | -21.9% | 22.4µM* | 11.7% | / | -5.5%
CN1CCN(C(=O)COc2ccc(S(=O)(=O)N(C)Cc3ccccc3)cc2)CC1 | -17.3% | -10.7% | ? | 3.9% | ? | 14.1µM*
CCOc1cc(C=O)ccc1O | / | -20.5% | 25.1µM* | 3.4% | / | -15.5%
O=C(Nc1cccc(F)c1)N1CC2(CCNCC2)C1 | / | 0.6% | -9.2% | 11.3% | / | -9.0%
COc1cc(CNC(=O)CCCC/C=C/C(C)C)ccc1O | -2.1% | -2.6% | 2µM*! | -44.4%[1.9 µM] | / | -24.2%
Fc1ccc2c(c1)nnn2C1CCN(Cc2nnnn2C2CCCCC2)CC1 | 10.8% | 5.7% | 12.6µM* | -5.0% | ? | -11.6%
CC1=C[C@@H]2c3cccc4[nH]cc(c34)C[C@H]2N(C)C1 | / | -10.7% | ? | -4.8% | / | /
Oc1ccc(/C=N/NP(=S)(c2ccccc2)c2ccccc2)c(O)c1O | 14.3% | 7.2% | 11.2µM* | 11.1% | 37.6 | 22.4µM*
CCCCCCCCC(=O)NCc1ccc(O)c(OC)c1 | 6.7% | 2.5% | -3.4% | -27.8% | / | -5.4%
Brc1cccc(-c2ccccc2)c1 | / | 3.6% | 10.4% | -32.4% | / | -2.1%
CC(=O)[C@H]1[C@H](C#N)CC2C3CC=C4C[C@@H](O)CCC4(C)C3CCC21C (some centres undefined) | / | -2.5% | -2.1% | / | / | -3.1%
CCCCC/C=C\C/C=C\C/C=C\C/C=C\CCCC(=O)NCc1ccc(O)c(OC)c1 | / | 6.4% | 25.1µM* | -84.0% | / | 31.6µM*
O=C(Nc1ccc([As](=O)(O)O)cc1)Nc1cccc(Cl)c1Cl | / | 2.1%[14.2 µM] | 3.2%[13.5 µM] | -0.4%[10 µM] | / | -8.4%
CCc1ccc2nc(N3CCC(C(=O)N4CCC5(CC4)OCCO5)CC3)sc2c1 | -10.3% | -1.3% | -10.0% | -81.0% | / | /
Cc1ccc(NC(=S)NCC2CCCO2)cc1 (centres undefined) | -7.2% | 2.8% | -13.0% | -32.3% | -29.7 | 25.1µM*
C[C@@H](Cc1ccc2c(c1)OC(C(=O)O)(C(=O)O)O2)NC[C@H](O)c1cccc(Cl)c1 | / | / | / | -4.7%[1.9 µM] | / | /
O=C1CC(=O)N(c2ccc(Cl)cc2Cl)C(=O)N1 | -3.5% | 20.6% | 6.6% | 14.9% | -126.9* | -10.0%
O=C(c1ccc2c(=O)n(Cc3ccc4c(c3)OCO4)c(=S)[nH]c2c1)N1CCC2(CC1)OCCO2 | -17.3% | 11.3% | ? | -3.5% | 29.3 | 31.6µM*
SMILES | HttQ103 aggreg | RGS12 GoLoco inh | ALDH1A1 inh | HTT cytoprotect | PNC assembly inh | HPGD block
COc1ccc(N=C2SCCCN2C)cc1 | -16.1% | 7.94µM* | -5.2% | 8.4%[10 µM] | 4.9 | -0.9%
Cc1c(C=C2C(=O)N(C)C(=O)N(C)C2=O)c(=O)n(-c2ccccc2)n1C | 1.8% | -9.4% | 3.2% | 2.0%[0.074 µM] | -10.1 | 5.3%
CC[C@@]1(c2ccc(N)cc2)CCC(=O)NC1=O | -7.5% | 1.5%[21.6 µM] | 1.8%[20.9 µM] | ? | / | -11.0%
CCCC[N+]1(C)[C@@H]2CC(OC(=O)[C@@H](CO)c3ccccc3)C[C@H]1[C@H]1O[C@H]12 (some centres undefined) | / | / | / | -8.5%[1.9 µM] | / | /
Cc1cccc(N2C(=O)NC(=O)/C(=C\c3cnc(-c4ccccc4)nc3)C2=O)c1 | 2.1% | 28.4% | 11.2µM* | 25.2%[10 µM] | 58.2 | 25.1µM*
O=c1c2ccccc2ncn1-c1ccc([N+](=O)[O-])c(C(F)(F)F)c1 | -16.0% | 2.1% | 8.7% | 6.3%[10 µM] | -13.9 | -3.7%
CCc1ccc(N2C(=O)NC(=O)/C(=C/c3cccn3CCOc3ccc(C)cc3)C2=O)cc1 | ? | 29.1% | 7.2% | 23.8%[1.9 µM] | ? | -6.9%
C=CCn1c(=O)c(C=Nc2c(OC)cccc2[N+](=O)[O-])c(O)n(CCCC)c1=O | -8.2% | 10.8% | 12.6µM* | 2.0%[10 µM] | 14.4 | -13.7%
Cc1cccc(C)c1O | / | 7.2% | ? | -7.8% | / | -1.8%
CC(C)(C)[C@]1(O)C[C@@H]2OC(=O)CC23C(=O)O[C@@H]2OC(=O)[C@H](O)C231 (some centres undefined) | / | -2.7% | 5.4% | 12.1% | / | 0.3%
NC(=O)c1cc([N+](=O)[O-])cc([N+](=O)[O-])c1 | 2.4% | -0.4% | -4.9% | -0.1% | / | 0.8%
CC(=O)c1ccc2c(c1)C1C(Cl)C(Sc3ccccc3[N+](=O)[O-])CC1C(C(=O)O)N2 (centres undefined) | 2.5% | 11.3% | 1.78µM* | -4.8%[10 µM] | -4.0 | ?
Cc1ccc(-c2nc3ccccc3c(=O)n2-c2ccncc2)cc1 | -19.2% | 2.3% | ? | 22.8%[10 µM] | 26.5 | -8.6%
O=C(CNC(=O)c1ccccc1Cl)Nc1ccc(Br)cc1C(=O)c1ccccc1 | -9.9% | 95.8% | -5.0% | 17.4%[10 µM] | 32.2 | 28.2µM*
C/C(=N\NC(=S)Nc1ccccc1)c1c(O)n(C)c(=O)n(C)c1=O | -8.1% | 2.5% | 0.794µM* | 8.3%[10 µM] | -0.9 | ?
O=C(O)[C@@H]1[C@H](C(=O)O)[C@]2(Cl)C(Cl)=C(Cl)[C@@]1(Cl)C2(Cl)Cl | / | -9.6%[14.2 µM] | 3.16µM* | -0.1%[10 µM] | / | -20.8%
CC(C)(C)c1cc([N+](=O)[O-])cc(C(C)(C)C)c1O | 7.94µM* | 3.8% | -2.7% | -33.4% | / | /
COc1ccc(C(=O)c2c(C)n(CCN3CCOCC3)c3cc(I)ccc23)cc1 | / | 2.3% | 5.01µM* | ? | / | -9.3%
Cc1cnc[nH]1 | / | -0.4% | 0.282µM* | -3.9% | / | -13.9%
Oc1ccccc1/C=N/NP(=S)(c1ccccc1)c1ccccc1 | ? | -15.2% | ? | -150.7% | / | /
O=C(O)Cc1cccnc1C(=O)O | / | 2.8% | 13.4% | -29.2% | / | -3.1%
